# Laboratory results as given in ChEMBL document CHEMBL3988442, “University of Dundee, Small-Polar-MMV Screening Library” (2021).
# Target: T1, Aspartate--tRNA(Asp/Asn) ligase (Mycobacterium tuberculosis (strain ATCC 25618 / H37Rv)) (UniProt P9WFW3)
# T1 sequence (whole entry): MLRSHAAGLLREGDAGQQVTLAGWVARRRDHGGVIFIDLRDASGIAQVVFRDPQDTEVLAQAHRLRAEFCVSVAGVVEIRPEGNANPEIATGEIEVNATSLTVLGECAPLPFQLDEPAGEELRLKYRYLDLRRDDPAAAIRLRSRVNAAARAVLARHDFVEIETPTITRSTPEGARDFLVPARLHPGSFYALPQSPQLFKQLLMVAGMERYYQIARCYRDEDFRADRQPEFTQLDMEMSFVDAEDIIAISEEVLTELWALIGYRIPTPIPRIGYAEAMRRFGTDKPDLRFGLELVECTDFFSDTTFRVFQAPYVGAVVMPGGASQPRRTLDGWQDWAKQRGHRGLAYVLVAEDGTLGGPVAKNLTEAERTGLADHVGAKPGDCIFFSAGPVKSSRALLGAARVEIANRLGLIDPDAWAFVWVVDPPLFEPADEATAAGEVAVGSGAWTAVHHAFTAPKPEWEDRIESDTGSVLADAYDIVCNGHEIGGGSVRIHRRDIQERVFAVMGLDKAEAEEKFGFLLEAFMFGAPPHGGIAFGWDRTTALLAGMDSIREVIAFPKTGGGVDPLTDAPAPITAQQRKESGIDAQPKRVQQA
# Assay: Assay for Asp RNA synthetase-1 from Mycobacterium tuberculosis
# Format: functional
# Set-up: scale not given: in the data most compounds retested in dose-response had high values
# Settings: 30 µM
row,Compound,Percent Effect
1,Cc1nn(CCn2ccnc2-c2cc3n(n2)CCCNC3)c(C)c1Cl,-0.0115%
2,Cc1cc(F)ccc1CN1CCC(O)(CN2CCCCC2)C1 (stereo not given),-0.747%
3,O=C(O)c1ccc(F)c(S(=O)(=O)Nc2ccc(-n3cccn3)c(Cl)c2)c1,-5.11%
4,CCCS(=O)(=O)N1CCC(NC(=O)c2ccc(Cl)s2)CC1,0.379%
5,COCCc1noc(CN(C)C2CCCN(c3ccc(C)nn3)C2)n1 (stereo not given),0.172%
6,O=S(=O)(Cc1ccccc1F)NCCN1CCOCC1,-2.93%
7,O=C1CCC2(CCN(Cc3cc(F)ccc3Cl)CC2)CN1C1CCCC1,0.0575%
8,O=C(c1cnn(-c2ccccc2F)c1)N1CCN(CCO)CC1,-3.94%
9,CCc1nc(CNC(=O)Nc2ccc(C(=O)NC)cc2C)cs1,-0.0804%
10,Cc1ccsc1CNC(=O)NC1CCCc2c1cnn2CCO (stereo not given),-1.99%
11,COC1CCCN(C(=O)Nc2nc(C)n(C)n2)C1 (stereo not given),-3.53%
12,CC(C)N1CCC(NCc2cccnc2N(C)C)CC1,-1.8%
13,Cn1cccc1C1CCCN1C(=O)NCCCn1cccn1 (stereo not given),-1%
14,O=C(NCCNS(=O)(=O)c1ccc2c(c1)CCCC2)c1ccoc1,8.29%
15,O=C(COc1cccc(Br)c1)N1CCN(c2nccs2)CC1,1.41%
16,CC(=O)Nc1cc(C(=O)N2CCOCC2c2ccc(C)o2)ccc1F (stereo not given),-5.67%
17,Cc1ccc(C#N)c(N2CCC(c3nccn3CCN(C)C)CC2)n1,-1.39%
18,O=C1O[C@@H]2CN(Cc3cccc(F)c3)C[C@@H]2N1CCCN1CCOCC1,0.287%
19,Cc1cnn(Cc2cc(F)ccc2F)c1NC(=O)NC1CC1,-1.44%
20,CCSCCC(=O)Nc1ncn(Cc2cccnc2)n1,-2.31%

row,Compound,Percent Effect
1,O=C1N(Cc2cccc(F)c2F)CCCC1(O)CN1CCCOCC1 (stereo not given),-2.15%
2,O=S(=O)(Cc1ccccc1F)NCCCN1CCCCC1,0.172%
3,Cc1cccc(CN2C[C@H]3OC(=O)N(CCCN4CCOCC4)[C@H]3C2)n1,-2.42%
4,O=C1CC(c2cccs2)c2cnn(C3CCCC3)c2N1 (stereo not given),-1.62%
5,CC(C)N(C)CC(=O)NC1CCc2nccn2C1 (stereo not given),1.39%
6,CN1C(=O)CC(C(=O)O)C12CCN(Cc1ccc(Cl)cc1F)CC2 (stereo not given),-1.62%
7,CN(C)CCn1c(=O)oc2ccc(NC(=O)C3CCCO3)cc21 (stereo not given),-2.08%
8,Cc1cc(N2CCN(Cc3ccc(-c4cc[nH]n4)o3)CC2)cc(C)n1,0.126%
9,O=C(CCNS(=O)(=O)c1ccc2c(c1)CCCC2)NCc1ccoc1,0.701%
10,O=C(O)C(c1ccc2c(c1)OCCO2)N1CCCCCC1 (stereo not given),-3.23%
11,Cc1nc2c(c(C)c1CC(=O)Nc1ccc(Cl)cc1)c(=O)[nH]n2C,-4.86%
12,CCn1nc(C)c(CNC(=O)c2cn(CCC3CCCCN3)nn2)c1C (stereo not given),0.0575%
13,COCc1nc2n(n1)CCCC2Nc1nc(C2CC2)ns1 (stereo not given),0.0804%
14,Cc1ccc(C2COCCN2C(=O)c2ccc(CN(C)C)cc2)o1 (stereo not given),-1.28%
15,O=C(Nc1cccc(OCc2ccc(F)cc2)c1)C1COCCO1 (stereo not given),-1.28%
16,CC(C)c1nccn1CCCNC(=O)c1ccc(-c2cncnc2)nc1,-1.78%
17,CCc1nc(NS(=O)(=O)c2ccc(F)cc2C)no1,-2.08%
18,O=C(CCc1c[nH]cn1)N1CC[C@@H](c2ccc3ccccc3c2)[C@H](O)C1,-0.632%
19,CCOCCn1nnc(C2(NC(=O)c3ccccc3)CCCC2)n1,-3.44%
20,N#Cc1ccnc(N2CCC(c3nccn3Cc3cscn3)CC2)c1,-4.66%
